Bioassay records as filed in PubChem BioAssay.
ClpP mod: qHTS Assay for Activators of ClpP; 340,000 tested, 1.9% active; Potency, µM (doses to about 57.5 µM), for inactives: at the top dose activity change, negative = active; AID 651965, 2013; purified B. subtilis ClpP, FRET peptide cleavage, 20 min; active means well fitted falling curve with a large enough effect; inconclusive means small, poorly fitted or top-dose-only effect; inactive means no such curve, though single readings can be large or run the other way; further: potency means the concentration at half of the fitted maximal effect; the source files actives as falling curves though it sought activators and does not explain the sign; nearly all actives have a fitted effect of over 65% in size
Target sequence (P80244 whole entry, looked up): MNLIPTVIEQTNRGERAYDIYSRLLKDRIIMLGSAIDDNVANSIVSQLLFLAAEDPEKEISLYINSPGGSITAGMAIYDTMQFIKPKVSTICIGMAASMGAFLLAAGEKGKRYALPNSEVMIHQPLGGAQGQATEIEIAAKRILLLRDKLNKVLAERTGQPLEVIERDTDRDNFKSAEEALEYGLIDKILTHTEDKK
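ClpP 10 microg/mL final, pH 8 Tris/KCl buffer with BSA, glycerol, Tween-20; compound pinned in; FRET-FV substrate; RT 20 min; Ex320/Em430; ΔFRET vs ADEP 5.8 microM, DMSO, no enzyme.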
DT40 TDP1 CPT: qHTS for Inhibitors of human tyrosyl-DNA phosphodiesterase 1 (TDP1): qHTS in cells in presence of CPT; chicken DT40 Tdp1-/-;hTDP1 cells + 20 nM CPT, ATP luminescence, 48 h; Potency, µM (doses to about 46.2 µM), inactives show at the top dose activity change, negative = growth inhibition, hits mostly inhibitors; 420,000 tested, 12% active; further: potency means the concentration at half of the fitted maximal effect; on the % scale 0 is the no-effect control and ±100 the full control effect; nearly all actives have a fitted effect of over 55% in size
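Cell growth measured by CellTiter-Glo luminescence after a minimum 48 h, 37 C compound exposure with 20 nM CPT in Tdp1-knockout DT40 cells stably expressing hTDP1, seeded 400/well; qHTS titration format.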
D3 antag: qHTS of D3 Dopamine Receptor Antagonist: qHTS | D(3) dopamine receptor (Homo sapiens), P35462 | D3R cells, DiscoveRx beta-arrestin luminescence, antagonist mode; stronger effect = lower value | max response, negative = inhibition, % | 360,000 tested, 2.5% active; in the data active means max response below about -50%; inconclusive means no clear call, values can overlap the other calls; further: on the % scale 0 is the no-effect control and ±100 the full control effect
Target sequence (P35462 whole entry, looked up): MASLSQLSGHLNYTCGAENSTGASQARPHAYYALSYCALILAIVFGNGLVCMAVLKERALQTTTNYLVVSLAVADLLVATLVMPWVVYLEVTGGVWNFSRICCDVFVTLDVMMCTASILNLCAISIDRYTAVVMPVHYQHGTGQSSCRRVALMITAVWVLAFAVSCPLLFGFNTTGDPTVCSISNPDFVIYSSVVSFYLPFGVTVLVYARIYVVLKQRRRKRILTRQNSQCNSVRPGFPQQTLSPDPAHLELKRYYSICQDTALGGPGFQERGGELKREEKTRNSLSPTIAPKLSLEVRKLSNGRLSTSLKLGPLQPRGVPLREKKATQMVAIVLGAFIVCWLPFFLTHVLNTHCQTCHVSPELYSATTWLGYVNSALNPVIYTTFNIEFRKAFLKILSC
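Cells expressing the human receptor were seeded at 1500 cells/well, incubated overnight at 37 degrees C in 5% CO2, then exposed to library compounds with dopamine controls for 90 minutes at 37 degrees C before luminescent detection.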
IL1B secr inh: qHTS for Inhibitors of Inflammasome Signaling: IL-1-beta AlphaLISA Primary Screen; THP-1 LPS/ATP IL-1B secretion, AlphaLISA, 16 h; stronger effect = lower value; activity change, % at 57.5 µM; 360,000 tested, 4.7% active; AID 743279, 2014; in the data active means activity change below about -50%; inconclusive means mostly about -30% to -49%; further: on the % scale 0 is the no-effect control and ±100 the full control effect
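THP-1 cells pretreated 1 hr with compounds (up to 57.5 uM final), then stimulated with LPS (250 ng/mL final) plus ATP (1.25 mM final); secreted IL-1B measured by AlphaLISA after 16 hr, decreased signal indicating inhibition.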
TDP1 cell noCPT: qHTS for Inhibitors of human tyrosyl-DNA phosphodiesterase 1 (TDP1): qHTS in cells in absence of CPT; DT40 Tdp1-/- hTDP1 cells, no CPT, ATP luminescence, 48 h; Potency, µM (doses to about 46.2 µM), inactives show at the highest dose activity change, negative = growth inhibition, most hits filed as inhibitors; 420,000 tested, 15% active; further: potency means the concentration at half of the fitted maximal effect; on the % scale 0 is the no-effect control and ±100 the full control effect; nearly all actives have a fitted effect of over 55% in size
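Chicken DT40 Tdp1-/- cells stably complemented with human TDP1 were seeded at 400 cells/well with DMSO in place of 20 nM camptothecin. After compound pinning, cells grew at least 48 hr at 37 °C; viability read by CellTiter-Glo luminescence.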
DRD3 agonist: qHTS of D3 Dopamine Receptor Agonist: qHTS | D(3) dopamine receptor (Homo sapiens), P35462 | D3R DiscoveRx beta-arrestin cells, luminescence, 90 min | max activation, % | 410,000 tested, 0.58% active; in the data active means max activation above about 30%; further: 0% is about no effect
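Cells at 1500/well, incubated overnight, then treated with pinned compounds (dopamine as control) for 90 min at 37 degrees C. DiscoveRx reagent added for 30 - 60 minutes at room temperature; luminescence read.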
An asterisk follows results filed as active; ? = inconclusive; . = no result given. This is a sample that favours compounds with a hit; in the whole collection about 21% have one here. Unless noted, the call rests on the fitted dose curve; in most records, active means well fitted inhibition curve with a large enough effect; inconclusive means small, poorly fitted or top-dose-only effect; inactive means flat fitted curve, though single readings scatter.

SMILES | ClpP mod | DT40 TDP1 CPT | D3 antag | IL1B secr inh | TDP1 cell noCPT | DRD3 agonist
COc1ccc2nc(NC(=O)Nc3ccccc3OC)sc2c1 | . | 9.2µM* | -6 | -7 | 5.2µM* | -4
COc1cc2c(cc1OC)CN(C(=O)c1oc3ccccc3c1C)CC2 | . | 21µM* | 12 | -11 | 23µM* | 17
O=P(O)(O)C(O)(Cc1cccnc1)P(=O)(O)O | . | 2% | . | . | -3% | 13
CSc1ccc(CN2CCCC(N3CCN(c4ccccc4)CC3)C2)cc1 (configuration not stated) | -3% | ? | -25 | -19 | ? | -14
CCOc1ccccc1OCC(=O)Nc1cc(S(=O)(=O)N2CCCCC2)ccc1N1CCN(CC)CC1 | -2% | 23µM* | ? | -27 | 16µM* | -12
O=C(OCc1ccccc1)/C(=C/c1cccc2ccccc12)NC(=O)c1ccccc1 | -1% | 7% | 17 | 15 | ? | 3
COc1ccc(NC(=O)Nc2cccs2)cc1OC | -4% | -20% | 8 | -8 | -17% | 0
Cc1cc(C(=O)NN)c2cc(Br)ccc2n1 | 0% | -4% | -5 | 21 | 1% | -2
CCN1C(=O)[C@H]2[C@@H](c3ccc(C)cc3)N3C(=O)N(c4ccc(C(F)(F)F)cc4)C(=O)[C@@]3(CC(C)C)[C@H]2C1=O | 0% | ? | 2 | 2 | 16µM* | 5
COc1ccc(CN2CCC(=O)N([C@H](CO)Cc3ccccc3)CC2)cc1 | 0% | -29% | -28 | -11 | -27% | -23
Cc1cc(Cn2nnc3ccccc32)c(O)c(C(C)(C)C)c1 | -5% | 16µM* | 17 | 25 | 16µM* | -44
CCOc1ccccc1N1CCN(C(=O)C2c3ccccc3Oc3ccccc32)CC1 | -2% | 23µM* | 19 | -9 | 23µM* | -8
Cc1ccccc1NC(=O)C(Cc1ccccc1)n1cccc1 (configuration not stated) | . | -16% | -6 | -14 | ? | 13
Cc1ccc(C2C3=C(CCCC3=O)N=C3c4ccccc4C(=O)C32)cc1 (configuration not stated) | 1% | -1% | ? | -68* | ? | -3
Cc1cccn2c(=O)c(/C=C(\C#N)C(N)=O)c(N3CCN(c4cccc(Cl)c4)CC3)nc12 | -12% | ? | 6 | -28 | ? | 1
CC(C)c1ccc(NC(=O)CSC2=Nc3ccccc3C3=NC(CCC(=O)NCc4ccco4)C(=O)N23)cc1 (configuration not stated) | 0% | -15% | . | . | -4% | 8
Cc1cc(S(=O)(=O)Nc2ccc3cn[nH]c3c2)c(C)cc1Cl | . | -30% | 10 | 16 | 4.6µM* | 12
Cc1cc(C)nc(N/N=C/c2ccccc2)n1 | -3% | -19% | -29 | 10 | -11% | -33
Cc1nc(C(F)(F)F)ccc1C(=O)N1CCC1(C)C(=O)NS(=O)(=O)c1ccc(C(C)(C)C)cc1 (configuration not stated) | 0% | -27% | -5 | 2 | -2% | 4
O=C(CC(=O)N/N=C\c1ccccc1)NCCc1ccccc1 | 0% | -5% | ? | -6 | -1% | 1
Cc1ccccc1C(=O)NCCc1nnc(SCC(=O)Nc2nc(-c3ccccc3)cs2)n1C | 0% | -25% | ? | 2 | ? | -7
Cc1ccc(-c2cc(C(=O)N3CCCc4ccccc43)c3ccccc3n2)cc1 | -1% | ? | -15 | -10 | 23µM* | -12
CN(C)c1ccc(-c2noc(C3CCN(S(=O)(=O)c4cccc(Cl)c4)CC3)n2)cc1 | 20µM* | ? | 41 | -3 | ? | -1
Cc1ccc(S(=O)(=O)N2C[C@@H]3[C@H]4CC[C@H](C4)[C@@H]3[C@@H](C)[C@@H]2C2CCCCC2=O)cc1 (some centres not stated) | -3% | ? | -3 | -22 | ? | -38
CN(C)c1cc[n+](/C(C(=S)Nc2ccc(SC(F)F)cc2)=C(/[O-])c2ccccc2)cc1 | 2% | 13µM* | -14 | -10 | 10µM* | -4
SMILES | ClpP mod | DT40 TDP1 CPT | D3 antag | IL1B secr inh | TDP1 cell noCPT | DRD3 agonist
O=C(Cn1ncc2c3ccccc3n(Cc3cccc(Cl)c3)c2c1=O)NCCCc1ccccc1 | 1% | 3% | . | . | -18% | -8
Cc1ccc(NC(=O)COC(=O)CCc2c(C)nc3ncnn3c2C)cc1C | . | -26% | 7 | 20 | -15% | 1
CCOC(=O)[C@@H]1[C@H]2COc3ccc(Br)cc3[C@@H]2N2C(=O)N(c3ccc(Br)cc3)C(=O)[C@]12C | -2% | -14% | 4 | -9 | ? | 7
CC1=NC(=O)C(N=Nc2ccccc2C(=O)O)N1c1ccccc1 (configuration not stated) | . | 7.3µM* | 51 | 36 | 13µM* | 32*
CCCCN(CC)CCCNC(=O)c1cn(CC)c2ccc(S(=O)(=O)N3CCc4ccccc4C3)cc2c1=O | -3% | 16µM* | -24 | . | 18µM* | -24
COc1ccc(C(=O)N/N=C(\Cc2ncc[nH]2)c2ccccc2)cc1 | 1% | 5.2µM* | 3 | 42 | 2.9µM* | -4
COc1ccccc1N1CCN(C(=O)c2cc(=O)c3c(C)cc(C)cc3o2)CC1 | 0% | -24% | -14 | 17 | -22% | 19
COc1ccc(CCNC(=O)[C@H](CC(C)C)NC(=O)N2CCn3c2nc2ccccc23)cc1OC | 0% | -64% | 1 | -66* | ? | -8
Cc1ccc(S(=O)(=O)N2CCOCC2)cc1C(=O)OCC(=O)NC1CCCC(C)C1C (configuration not stated) | 1% | 15µM* | 5 | 20 | 4.6µM* | 5
FC(F)(F)C(F)(F)C(F)(F)c1nc2nc(Cl)c(Cl)nc2[nH]1 | 4% | ? | ? | 27 | 16µM* | -8
O=C(Nc1ccc(Cl)c(-c2nc3ccccc3[nH]2)c1)c1ccc2c(c1)OCO2 | -15% | ? | -7 | 31 | 23µM* | -25
